The supplement of paper PMC11732987, “Enantioselective OTUD7B fragment discovery through chemoproteomics screening and high-throughput optimisation” (Communications Chemistry, 2025)

How the values were obtained:
Experiment in all cases: log2 ratio of Biotin-Ahx-Ub-VS probe labelling (fragment/DMSO); higher = less target engagement (more negative = stronger competition), active = hit call of the paper (q ≤ 0.05, log2 ratio ≤ -1)
Settings in all cases: compound concentration: 200 uM; treatment time: 3 h
[1] = molecular target: T1, USP42 (UniProt Q9H9J4)
T1 sequence (whole entry): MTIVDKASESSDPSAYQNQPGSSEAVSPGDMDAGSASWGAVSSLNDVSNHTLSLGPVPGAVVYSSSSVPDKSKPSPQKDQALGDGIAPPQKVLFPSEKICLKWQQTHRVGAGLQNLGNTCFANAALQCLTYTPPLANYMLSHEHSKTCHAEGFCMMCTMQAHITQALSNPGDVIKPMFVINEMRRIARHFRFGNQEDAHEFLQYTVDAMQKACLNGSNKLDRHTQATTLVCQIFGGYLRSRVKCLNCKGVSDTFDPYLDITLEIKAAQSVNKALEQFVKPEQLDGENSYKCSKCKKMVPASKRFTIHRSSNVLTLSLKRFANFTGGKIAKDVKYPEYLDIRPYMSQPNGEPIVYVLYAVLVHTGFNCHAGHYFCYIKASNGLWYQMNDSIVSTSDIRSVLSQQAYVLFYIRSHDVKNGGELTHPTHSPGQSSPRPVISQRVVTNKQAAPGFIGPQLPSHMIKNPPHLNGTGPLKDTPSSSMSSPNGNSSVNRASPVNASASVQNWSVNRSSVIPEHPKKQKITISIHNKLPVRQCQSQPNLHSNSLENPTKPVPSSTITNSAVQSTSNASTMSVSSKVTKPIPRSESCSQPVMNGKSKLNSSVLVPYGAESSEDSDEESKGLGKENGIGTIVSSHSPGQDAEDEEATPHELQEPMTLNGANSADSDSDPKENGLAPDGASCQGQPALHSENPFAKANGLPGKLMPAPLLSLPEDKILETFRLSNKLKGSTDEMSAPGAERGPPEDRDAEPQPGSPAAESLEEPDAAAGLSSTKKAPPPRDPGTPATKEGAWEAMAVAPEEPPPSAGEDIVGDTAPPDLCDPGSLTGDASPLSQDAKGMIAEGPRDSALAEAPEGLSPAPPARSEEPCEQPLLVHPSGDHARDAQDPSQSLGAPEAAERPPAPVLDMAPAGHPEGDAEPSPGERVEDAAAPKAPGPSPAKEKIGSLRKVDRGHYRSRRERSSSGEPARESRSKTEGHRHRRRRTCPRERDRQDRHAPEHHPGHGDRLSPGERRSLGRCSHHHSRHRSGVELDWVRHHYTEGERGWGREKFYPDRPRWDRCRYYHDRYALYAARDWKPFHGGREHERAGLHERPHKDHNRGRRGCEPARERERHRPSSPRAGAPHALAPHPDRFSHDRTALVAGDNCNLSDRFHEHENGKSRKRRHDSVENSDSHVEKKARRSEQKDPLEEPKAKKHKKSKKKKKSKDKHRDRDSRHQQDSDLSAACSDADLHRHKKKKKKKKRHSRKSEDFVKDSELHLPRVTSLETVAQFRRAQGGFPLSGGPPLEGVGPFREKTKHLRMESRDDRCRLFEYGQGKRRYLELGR
Method in brief: (§1)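 Using Biotin-Ahx-Ub-VS at 0.5 µM final for 1 h, DUBs were labelled in HEK293T lysate (495 µg per sample) that had first been treated in triplicate with fragment at 200 µM or vehicle for 3 h. NeutrAvidin enrichment, LysC and trypsin digestion and diaPASEF LC-MS/MS followed. Spectronaut label-free quantities were global-median-normalised. Values are average log2 fragment/vehicle ratios by unpaired t-test, using proteins with ≥2 unique peptides.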

[2] = molecular target: USP46 (UniProt P62068)
Method in brief: as §1

[3] = molecular target: T2, USP47 (UniProt Q96K76)
T2 sequence (whole entry): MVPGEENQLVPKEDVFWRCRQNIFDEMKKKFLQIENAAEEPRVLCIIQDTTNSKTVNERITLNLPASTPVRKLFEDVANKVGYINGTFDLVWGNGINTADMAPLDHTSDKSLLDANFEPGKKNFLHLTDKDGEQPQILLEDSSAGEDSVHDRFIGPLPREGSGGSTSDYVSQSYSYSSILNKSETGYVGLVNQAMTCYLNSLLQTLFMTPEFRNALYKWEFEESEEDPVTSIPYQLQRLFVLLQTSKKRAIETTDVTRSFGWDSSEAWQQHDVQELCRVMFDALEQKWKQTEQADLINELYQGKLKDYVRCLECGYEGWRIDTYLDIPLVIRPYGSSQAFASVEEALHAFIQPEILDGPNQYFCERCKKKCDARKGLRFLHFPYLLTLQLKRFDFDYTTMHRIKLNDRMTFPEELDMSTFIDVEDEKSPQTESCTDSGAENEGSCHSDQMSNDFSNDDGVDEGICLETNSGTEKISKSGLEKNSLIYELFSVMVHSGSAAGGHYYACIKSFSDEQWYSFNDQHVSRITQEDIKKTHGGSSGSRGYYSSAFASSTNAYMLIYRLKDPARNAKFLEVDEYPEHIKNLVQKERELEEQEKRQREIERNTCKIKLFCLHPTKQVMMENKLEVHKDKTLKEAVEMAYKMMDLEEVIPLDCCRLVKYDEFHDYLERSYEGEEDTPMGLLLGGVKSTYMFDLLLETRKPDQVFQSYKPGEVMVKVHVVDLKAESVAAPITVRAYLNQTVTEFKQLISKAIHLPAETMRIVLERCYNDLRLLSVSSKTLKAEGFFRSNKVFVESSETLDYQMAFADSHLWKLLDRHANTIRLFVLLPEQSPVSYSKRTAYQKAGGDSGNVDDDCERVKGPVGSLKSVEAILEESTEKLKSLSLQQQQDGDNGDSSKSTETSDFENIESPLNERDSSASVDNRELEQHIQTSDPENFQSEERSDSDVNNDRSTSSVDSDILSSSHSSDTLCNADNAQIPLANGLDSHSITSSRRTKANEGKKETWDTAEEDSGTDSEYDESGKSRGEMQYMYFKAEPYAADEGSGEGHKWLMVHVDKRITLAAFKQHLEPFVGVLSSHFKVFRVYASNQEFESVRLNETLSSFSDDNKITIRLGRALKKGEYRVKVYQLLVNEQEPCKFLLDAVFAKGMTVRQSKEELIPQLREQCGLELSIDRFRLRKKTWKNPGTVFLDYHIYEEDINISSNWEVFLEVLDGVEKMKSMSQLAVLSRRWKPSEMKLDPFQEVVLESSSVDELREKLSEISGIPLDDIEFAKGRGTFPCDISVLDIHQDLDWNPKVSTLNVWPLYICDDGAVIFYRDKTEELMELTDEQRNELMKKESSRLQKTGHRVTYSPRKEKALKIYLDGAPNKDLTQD
Method in brief: as §1

[4] = molecular target: T3, USP48 (UniProt Q86UV5)
T3 sequence (whole entry): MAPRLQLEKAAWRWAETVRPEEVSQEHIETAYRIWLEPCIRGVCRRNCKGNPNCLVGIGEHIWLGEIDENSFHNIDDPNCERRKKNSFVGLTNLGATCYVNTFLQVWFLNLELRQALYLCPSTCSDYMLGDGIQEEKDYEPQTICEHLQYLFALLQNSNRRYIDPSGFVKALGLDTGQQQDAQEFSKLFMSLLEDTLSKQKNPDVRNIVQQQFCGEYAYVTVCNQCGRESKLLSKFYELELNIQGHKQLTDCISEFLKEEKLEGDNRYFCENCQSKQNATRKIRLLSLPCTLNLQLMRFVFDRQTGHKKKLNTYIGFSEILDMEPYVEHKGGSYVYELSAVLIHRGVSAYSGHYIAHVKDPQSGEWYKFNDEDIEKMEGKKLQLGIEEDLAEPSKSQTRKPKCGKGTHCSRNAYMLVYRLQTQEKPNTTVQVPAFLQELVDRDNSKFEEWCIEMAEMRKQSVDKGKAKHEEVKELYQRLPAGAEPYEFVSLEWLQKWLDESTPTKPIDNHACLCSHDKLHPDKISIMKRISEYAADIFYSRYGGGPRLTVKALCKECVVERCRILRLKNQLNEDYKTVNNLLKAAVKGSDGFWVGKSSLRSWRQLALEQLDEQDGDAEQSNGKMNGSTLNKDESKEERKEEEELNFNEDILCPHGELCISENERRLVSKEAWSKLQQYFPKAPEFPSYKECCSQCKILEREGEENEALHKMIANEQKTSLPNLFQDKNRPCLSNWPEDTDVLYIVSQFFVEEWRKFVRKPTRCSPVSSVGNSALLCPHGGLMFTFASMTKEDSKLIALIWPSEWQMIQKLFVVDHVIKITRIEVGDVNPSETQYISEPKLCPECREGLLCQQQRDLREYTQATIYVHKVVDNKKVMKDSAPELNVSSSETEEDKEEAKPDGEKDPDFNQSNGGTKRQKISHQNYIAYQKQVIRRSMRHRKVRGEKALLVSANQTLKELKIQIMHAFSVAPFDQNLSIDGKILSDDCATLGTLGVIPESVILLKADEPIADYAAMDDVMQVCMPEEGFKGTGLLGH
Method in brief: as §1

[5] = molecular target: T4, USP5 (UniProt P45974)
T4 sequence (whole entry): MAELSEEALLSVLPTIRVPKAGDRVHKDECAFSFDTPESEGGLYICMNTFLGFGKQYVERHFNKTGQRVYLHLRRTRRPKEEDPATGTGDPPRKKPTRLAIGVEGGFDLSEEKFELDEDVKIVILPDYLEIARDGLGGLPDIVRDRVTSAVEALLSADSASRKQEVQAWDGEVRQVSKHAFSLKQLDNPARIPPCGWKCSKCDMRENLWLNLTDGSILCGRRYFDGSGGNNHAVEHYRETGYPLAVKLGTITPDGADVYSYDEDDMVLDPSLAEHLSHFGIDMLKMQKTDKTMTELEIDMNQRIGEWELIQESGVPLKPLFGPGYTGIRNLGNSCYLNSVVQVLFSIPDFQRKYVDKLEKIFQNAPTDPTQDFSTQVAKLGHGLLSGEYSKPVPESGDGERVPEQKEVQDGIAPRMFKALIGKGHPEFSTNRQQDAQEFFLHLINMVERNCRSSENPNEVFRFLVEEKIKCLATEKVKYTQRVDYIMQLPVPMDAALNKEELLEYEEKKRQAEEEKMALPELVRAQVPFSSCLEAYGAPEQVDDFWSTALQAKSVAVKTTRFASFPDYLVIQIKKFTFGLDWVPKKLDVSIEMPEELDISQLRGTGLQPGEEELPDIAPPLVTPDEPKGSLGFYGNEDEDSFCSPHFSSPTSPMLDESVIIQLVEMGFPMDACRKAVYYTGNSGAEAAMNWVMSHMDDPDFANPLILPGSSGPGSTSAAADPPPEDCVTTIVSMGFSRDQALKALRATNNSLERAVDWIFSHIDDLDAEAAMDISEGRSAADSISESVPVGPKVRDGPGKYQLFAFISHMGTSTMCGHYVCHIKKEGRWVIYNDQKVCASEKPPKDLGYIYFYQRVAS
Method in brief: as §1

[6] = molecular target: USP54 (UniProt Q70EL1)
Method in brief: as §1

[7] = molecular target: USP7 (UniProt Q93009)
Method in brief: as §1

[8] = molecular target: T5, USP8 (UniProt P40818)
T5 sequence (whole entry): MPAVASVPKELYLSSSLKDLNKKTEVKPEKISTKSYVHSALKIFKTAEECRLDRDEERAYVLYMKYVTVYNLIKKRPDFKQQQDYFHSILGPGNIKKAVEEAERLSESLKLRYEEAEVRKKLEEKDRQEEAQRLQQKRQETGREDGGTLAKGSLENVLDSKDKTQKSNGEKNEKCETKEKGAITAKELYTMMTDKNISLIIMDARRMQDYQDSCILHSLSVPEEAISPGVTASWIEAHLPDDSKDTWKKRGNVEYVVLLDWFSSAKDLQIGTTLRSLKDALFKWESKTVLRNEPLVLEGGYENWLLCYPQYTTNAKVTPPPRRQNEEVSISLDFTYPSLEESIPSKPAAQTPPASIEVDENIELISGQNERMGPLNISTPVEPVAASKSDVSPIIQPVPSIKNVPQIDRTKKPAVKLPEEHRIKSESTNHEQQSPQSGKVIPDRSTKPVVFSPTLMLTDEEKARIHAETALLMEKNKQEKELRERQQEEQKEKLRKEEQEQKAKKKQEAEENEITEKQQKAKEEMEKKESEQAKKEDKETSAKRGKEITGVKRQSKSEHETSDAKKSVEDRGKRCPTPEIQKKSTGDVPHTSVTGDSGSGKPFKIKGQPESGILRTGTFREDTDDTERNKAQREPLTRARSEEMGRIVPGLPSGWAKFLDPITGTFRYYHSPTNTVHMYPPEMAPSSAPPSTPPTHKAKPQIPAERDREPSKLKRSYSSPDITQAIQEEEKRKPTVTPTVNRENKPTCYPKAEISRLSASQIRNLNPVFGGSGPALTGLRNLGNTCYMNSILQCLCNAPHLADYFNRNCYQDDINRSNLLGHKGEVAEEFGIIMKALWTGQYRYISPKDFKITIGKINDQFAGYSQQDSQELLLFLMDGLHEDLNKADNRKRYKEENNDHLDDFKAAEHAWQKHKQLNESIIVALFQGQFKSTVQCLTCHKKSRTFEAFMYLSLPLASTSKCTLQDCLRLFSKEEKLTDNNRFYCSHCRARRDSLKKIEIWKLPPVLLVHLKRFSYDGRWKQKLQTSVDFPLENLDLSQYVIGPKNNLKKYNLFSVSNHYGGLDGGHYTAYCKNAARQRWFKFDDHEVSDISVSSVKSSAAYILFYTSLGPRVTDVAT
Method in brief: as §1

[9] = molecular target: USP9X (UniProt Q93008)
Method in brief: as §1

[10] = molecular target: UniProt O00487
Method in brief: as §1

Measured: log2 ratio of Biotin-Ahx-Ub-VS probe labelling

Chain of USP9X (Q93008 whole entry): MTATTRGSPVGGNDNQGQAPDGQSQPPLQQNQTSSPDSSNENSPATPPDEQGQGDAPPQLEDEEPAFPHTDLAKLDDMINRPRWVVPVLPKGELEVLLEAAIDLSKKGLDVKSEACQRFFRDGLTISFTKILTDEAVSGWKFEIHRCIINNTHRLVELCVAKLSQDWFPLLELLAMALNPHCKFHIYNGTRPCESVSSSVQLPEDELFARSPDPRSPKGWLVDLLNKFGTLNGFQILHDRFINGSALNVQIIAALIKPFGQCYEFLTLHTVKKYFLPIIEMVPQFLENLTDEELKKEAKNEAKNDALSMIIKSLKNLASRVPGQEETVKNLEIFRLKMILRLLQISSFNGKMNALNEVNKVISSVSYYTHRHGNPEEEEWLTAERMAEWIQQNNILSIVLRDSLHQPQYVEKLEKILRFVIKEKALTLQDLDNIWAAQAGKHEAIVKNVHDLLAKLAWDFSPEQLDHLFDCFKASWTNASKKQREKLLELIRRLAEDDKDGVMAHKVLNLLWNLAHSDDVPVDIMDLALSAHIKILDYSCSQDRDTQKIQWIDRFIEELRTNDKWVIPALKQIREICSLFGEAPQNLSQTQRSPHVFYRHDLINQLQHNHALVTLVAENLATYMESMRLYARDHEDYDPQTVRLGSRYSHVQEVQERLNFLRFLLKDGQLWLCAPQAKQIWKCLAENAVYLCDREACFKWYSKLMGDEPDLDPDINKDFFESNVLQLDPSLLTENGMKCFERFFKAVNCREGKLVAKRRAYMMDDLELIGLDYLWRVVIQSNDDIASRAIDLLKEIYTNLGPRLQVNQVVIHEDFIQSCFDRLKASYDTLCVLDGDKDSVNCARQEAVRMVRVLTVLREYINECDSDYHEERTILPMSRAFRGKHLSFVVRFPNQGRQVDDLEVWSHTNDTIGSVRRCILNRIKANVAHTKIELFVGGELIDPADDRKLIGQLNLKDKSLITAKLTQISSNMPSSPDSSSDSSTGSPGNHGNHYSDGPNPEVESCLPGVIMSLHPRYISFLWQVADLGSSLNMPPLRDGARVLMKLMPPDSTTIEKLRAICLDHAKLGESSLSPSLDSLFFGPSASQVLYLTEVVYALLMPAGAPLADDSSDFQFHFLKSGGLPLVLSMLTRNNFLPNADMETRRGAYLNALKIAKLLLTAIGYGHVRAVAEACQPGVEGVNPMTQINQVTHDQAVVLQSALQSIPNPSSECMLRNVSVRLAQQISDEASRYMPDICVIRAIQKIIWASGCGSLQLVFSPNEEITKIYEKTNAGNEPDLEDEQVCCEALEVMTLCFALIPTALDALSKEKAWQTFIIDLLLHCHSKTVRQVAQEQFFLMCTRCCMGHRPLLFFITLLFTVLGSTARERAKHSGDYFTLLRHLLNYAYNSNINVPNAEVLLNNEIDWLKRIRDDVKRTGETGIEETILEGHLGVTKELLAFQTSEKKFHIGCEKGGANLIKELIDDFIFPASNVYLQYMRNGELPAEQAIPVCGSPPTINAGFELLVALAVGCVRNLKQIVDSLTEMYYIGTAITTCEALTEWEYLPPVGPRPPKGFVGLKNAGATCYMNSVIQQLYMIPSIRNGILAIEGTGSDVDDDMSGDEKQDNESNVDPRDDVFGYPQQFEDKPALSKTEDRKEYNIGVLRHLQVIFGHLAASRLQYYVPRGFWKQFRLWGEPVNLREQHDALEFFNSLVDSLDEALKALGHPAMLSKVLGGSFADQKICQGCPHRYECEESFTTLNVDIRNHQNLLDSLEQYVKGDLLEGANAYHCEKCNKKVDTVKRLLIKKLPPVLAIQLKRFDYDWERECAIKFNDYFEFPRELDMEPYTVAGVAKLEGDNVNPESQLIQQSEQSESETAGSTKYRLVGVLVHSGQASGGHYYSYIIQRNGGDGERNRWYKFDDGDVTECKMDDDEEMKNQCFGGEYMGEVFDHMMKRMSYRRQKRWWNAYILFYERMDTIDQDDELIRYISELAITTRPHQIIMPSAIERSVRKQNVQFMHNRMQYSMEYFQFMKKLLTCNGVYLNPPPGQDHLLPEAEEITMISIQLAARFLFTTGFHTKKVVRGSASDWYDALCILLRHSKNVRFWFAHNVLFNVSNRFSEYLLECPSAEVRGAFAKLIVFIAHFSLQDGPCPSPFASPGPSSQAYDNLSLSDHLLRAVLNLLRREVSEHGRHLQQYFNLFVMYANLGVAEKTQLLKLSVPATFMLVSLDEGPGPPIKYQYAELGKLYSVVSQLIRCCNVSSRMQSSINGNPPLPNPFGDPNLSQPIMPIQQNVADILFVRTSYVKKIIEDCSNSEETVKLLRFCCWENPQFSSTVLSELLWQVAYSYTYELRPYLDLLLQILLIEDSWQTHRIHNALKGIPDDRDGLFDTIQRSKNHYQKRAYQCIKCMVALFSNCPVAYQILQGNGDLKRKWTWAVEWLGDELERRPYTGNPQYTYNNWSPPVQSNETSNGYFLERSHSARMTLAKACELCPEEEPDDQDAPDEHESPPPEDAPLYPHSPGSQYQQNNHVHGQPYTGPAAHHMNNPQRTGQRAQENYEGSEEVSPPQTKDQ
Chain of UniProt O00487 (O00487 whole entry): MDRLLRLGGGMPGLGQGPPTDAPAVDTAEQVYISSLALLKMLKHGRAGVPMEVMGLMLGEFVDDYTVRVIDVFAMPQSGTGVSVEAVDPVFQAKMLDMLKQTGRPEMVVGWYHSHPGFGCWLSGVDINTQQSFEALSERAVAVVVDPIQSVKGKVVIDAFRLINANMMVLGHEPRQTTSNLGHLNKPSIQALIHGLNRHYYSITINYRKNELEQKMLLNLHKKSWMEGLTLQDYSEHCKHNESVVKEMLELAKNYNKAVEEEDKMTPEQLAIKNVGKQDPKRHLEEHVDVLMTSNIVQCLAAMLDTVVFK
Chain of USP7 (Q93009 whole entry, looked up): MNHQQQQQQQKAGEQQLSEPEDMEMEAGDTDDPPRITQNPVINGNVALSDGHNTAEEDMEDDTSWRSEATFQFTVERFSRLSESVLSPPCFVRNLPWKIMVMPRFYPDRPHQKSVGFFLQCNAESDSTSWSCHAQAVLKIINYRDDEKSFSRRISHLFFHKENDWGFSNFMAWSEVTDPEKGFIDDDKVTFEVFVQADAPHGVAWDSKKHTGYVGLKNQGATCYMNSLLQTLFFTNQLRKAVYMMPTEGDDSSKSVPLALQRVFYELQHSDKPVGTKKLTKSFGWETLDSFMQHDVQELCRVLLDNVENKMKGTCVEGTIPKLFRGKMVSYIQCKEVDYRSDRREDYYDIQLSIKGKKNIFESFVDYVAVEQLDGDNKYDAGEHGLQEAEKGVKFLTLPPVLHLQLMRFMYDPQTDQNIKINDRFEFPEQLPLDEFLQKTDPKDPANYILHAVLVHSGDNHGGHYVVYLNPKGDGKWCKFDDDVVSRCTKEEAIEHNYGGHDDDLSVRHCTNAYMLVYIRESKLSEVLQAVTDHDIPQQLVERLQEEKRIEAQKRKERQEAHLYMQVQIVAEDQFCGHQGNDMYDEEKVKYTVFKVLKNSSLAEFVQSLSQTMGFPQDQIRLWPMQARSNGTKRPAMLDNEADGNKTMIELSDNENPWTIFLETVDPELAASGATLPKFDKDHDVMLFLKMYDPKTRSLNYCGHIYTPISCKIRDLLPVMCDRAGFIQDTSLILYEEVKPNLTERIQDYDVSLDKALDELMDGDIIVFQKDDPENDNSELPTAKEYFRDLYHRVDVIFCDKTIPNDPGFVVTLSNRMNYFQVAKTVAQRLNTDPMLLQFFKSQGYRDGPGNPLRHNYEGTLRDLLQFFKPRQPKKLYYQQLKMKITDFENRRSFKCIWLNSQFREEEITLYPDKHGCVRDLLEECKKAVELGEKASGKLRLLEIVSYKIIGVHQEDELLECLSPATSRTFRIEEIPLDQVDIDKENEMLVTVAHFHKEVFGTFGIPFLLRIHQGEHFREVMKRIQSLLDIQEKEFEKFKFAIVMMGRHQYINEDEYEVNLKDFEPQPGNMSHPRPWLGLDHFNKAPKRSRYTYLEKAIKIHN
Chain of USP46 (P62068 whole entry): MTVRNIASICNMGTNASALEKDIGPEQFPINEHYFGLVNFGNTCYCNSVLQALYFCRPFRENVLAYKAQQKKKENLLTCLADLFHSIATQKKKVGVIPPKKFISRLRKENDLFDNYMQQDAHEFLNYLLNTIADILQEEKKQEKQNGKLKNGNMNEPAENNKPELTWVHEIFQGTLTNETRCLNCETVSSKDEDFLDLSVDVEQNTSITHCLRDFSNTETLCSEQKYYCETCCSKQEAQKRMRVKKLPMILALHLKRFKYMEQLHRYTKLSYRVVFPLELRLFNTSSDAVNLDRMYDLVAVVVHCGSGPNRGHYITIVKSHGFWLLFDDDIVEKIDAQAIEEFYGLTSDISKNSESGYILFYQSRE

Cl.O=C(CCl)NCCN1CCc2ccccc21
inactive: [1] -0.219 | [2] -0.521 | [3] 0.103 | [4] -0.343 | [5] -0.362 | [6] 0.277 | [7] -0.711 | [8] -0.959 | [9] -0.798 | [10] -0.255
